# The list is not random: actives were taken first. Their share in the collection is about 6.9%.
# Mdm2 MdmX PPI: inhibitors of human Mdm2/MdmX interaction; inhibition, % at 8 µM; 3% of 330,000 active; SaOS-2 split-luciferase Mdm2/MdmX complementation, luminescence;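 active means inhibition of at least 50% at 8 µM in the primary screen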
# CSC inhib: cancer stem cell inhibition. cancer stem cell-like cells viability, luminescence. inhibition, % at 7.5 µM. 1.1% of 300,000 active. AID 2717; in the data active means inhibition above about 75%; tested in HMLE shEcad cells
# GRIN3A LBD mod: NR3A (human) ligand-binding domain modulation; NR3A LBD differential scanning fluorimetry, Tm shift; 0% = protein alone, 100% = glycine-bound protein; Tm shift relative to glycine control, % at 25 µM; 2.5% of 340,000 active; AID 1259313;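 active means melting temperature shift of at least 10% of the positive control shift, at one fixed dose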
# Beta apoptosis: blocks beta cell apoptosis. INS-1E cytokine-induced death, ATP luminescence, 48 h; percent of positive-control rescue, neutral wells zero. protection from apoptosis, % (concentration not given with the values). 0.8% of 300,000 active. AID 435005;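 active means Every replicate reaches about 75%, or at least half do and their mean reaches it too, limit read from the data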;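 further: 0% = cytokine-treated negative control wells and 100% = positive control rescue; higher means more ATP so stronger rescue from cytokine killing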
# SKKanGAS inh: SKKanGAS growth inhibition; inhibition, % at 7.5 µM; S. pyogenes SKKanGAS, kanamycin growth, BacTiter-Glo, 6 h; AID 1662; 1.3% of 300,000 active;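 active means mean replicate score, as percent of positive control median, at least 50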;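 further: strain carries kanamycin resistance gene driven by streptokinase promoter and grows in 40 µg/ml kanamycin; loss of luminescence reflects streptokinase promoter inhibition or plain growth inhibition; 0% = median of DMSO wells and 100% = positive control at its reference dose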
# MPTP inh: blocks calcium-induced mitochondrial swelling | isolated mouse mitochondria, Ca2+ swelling absorbance, 30 min | inhibition, % at 10 µM | 1.4% of 360,000 active;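 active means inhibition of 50% or more, scaled per plate between neutral and stimulator controls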;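 further: 0% = DMSO wells given calcium and 100% = 1 mM EGTA wells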
# Active calls of the source: *; ? = inconclusive; . = not tested or not shown.
SMILES,Mdm2 MdmX PPI,CSC inhib,GRIN3A LBD mod,Beta apoptosis,SKKanGAS inh,MPTP inh
CN1CCC(N(C)S(=O)(=O)c2ccc(NC(=O)COc3cccc(C(F)(F)F)c3)cc2)CC1,37,5,1,-5,-10,6
Nc1nc2ccccc2n1Cc1ccc(Cl)c(Cl)c1,7,7,3,29,3,10
Brc1ccc(C2=Nn3cnnc3SC2)cc1,17,-7,-1,4,-7,-2
O=C(COC(=O)c1cnccn1)NCCc1ccc(Cl)cc1,17,.,-2,.,.,-1
COc1ccc(C(=O)CSc2nnc(CNC(=O)c3ccco3)n2C)cc1,8,-5,0,-19,0,0
CN(C)S(=O)(=O)c1ccc(C(=O)Nc2nc(-c3ccccc3)c(C(=O)c3ccccc3)s2)cc1,-16,-13,22*,-14,32,8
CC1=NNC(=O)C1CC(=O)N/N=C/C=C/c1ccccc1 (stereo not drawn),10,.,-1,-7,2,-1
O=C(COc1cc(Cl)c(Cl)cc1Cl)Nc1cccc(O)c1,14,8,18*,-7,-7,3
CCN(CC)C(=O)Oc1nnc(SC(C)C)n1-c1ccc(Cl)cc1,24,13,-1,3,2,0
CC(C)Cn1c(=O)[nH]c(=O)c2c(C(F)(F)F)cc(-c3ccccc3)nc21,0,18,0,0,5,8
COc1ccc(NC(=O)c2cc3ccccc3o2)cc1,-219,-3,2,.,-5,2
O=C(Nc1cccc(Oc2ccccc2)c1)c1ccc(-n2cncn2)c2ccoc12,.,.,.,.,.,1
CC1(C)CC[C@]2(CO)[C@@H](O)C[C@]3(C)C(=CCC4[C@@]5(C)CC[C@H](O)C(C)(C)C5CC[C@]43C)[C@@H]2C1 (stereo partly drawn),-31,102*,.,11,23,.
O=S(=O)(c1ccc(N2CCN(CCO)CC2)nc1)N1CCOCC1,3,-2,-1,0,-13,0
O=C(CCc1nc2cccnc2n1Cc1ccccc1)NCCc1ccc(Cl)cc1,32,-3,11*,-7,-10,0
O=c1c(Cl)c(NCc2ccc(F)cc2)cnn1C12CC3CC(CC(C3)C1)C2,-11,75*,-5,9,-7,0
COc1ccc2cc(C(=O)Nc3ccccc3)sc(=O)c2c1OC,-7,-10,22*,-4,13,2
O=C(CCN1C(=O)/C(=C\c2ccccc2)SC1=S)NNC(=O)c1ccccc1O,-5,17,12*,3,51*,18
CC1Oc2ccccc2N(CC(=O)NCCN2CCOCC2)C1=O (stereo not drawn),11,8,-2,0,-3,0
CCCOc1ccc(CNC(=S)N/N=C/c2ccc([N+](=O)[O-])cc2)cc1,0,-6,11*,7,7,12
CCOc1c(OC(C)=O)ccc(/C=C/c2ccc3cccc(OC(C)=O)c3n2)c1[N+](=O)[O-],-45,-6,-7,8,85*,21
Cc1noc(C)c1S(=O)(=O)N1CCC(C(=O)NCCc2ccc(S(N)(=O)=O)cc2)CC1,27,-19,11*,-6,6,-1
CC1(C)N=C(N)N=C(N)N1c1cccc(C(=O)O)c1,-2,-9,0,-4,6,0
COc1c(O)ccc(C2NC(=O)NC(C)=C2C(=O)Nc2ccccc2C)c1[N+](=O)[O-] (stereo not drawn),-1,2,-1,-6,-1,0
COc1ccc(NC(=O)c2ccc(-c3ccc(F)cc3)o2)cc1OC,.,.,.,.,.,0
SMILES,Mdm2 MdmX PPI,CSC inhib,GRIN3A LBD mod,Beta apoptosis,SKKanGAS inh,MPTP inh
COc1cccc(Nc2nc(-c3sc(C)nc3C)cs2)c1,0,32,12*,-5,-12,-1
O=C(Nc1nc(-c2cc(Cl)sc2Cl)cs1)c1cccs1,23,112*,14*,15,61*,0
O=c1[nH]c(NNC(=S)NC2CCCCC2)nc2c1C1(CCCC1)Cc1ccccc1-2,-1,?,-2,-2,74*,4
O=c1c2c(ncn2C2CCCC2)n(Cc2ccccc2)c(=O)n1CCOc1ccccc1,-12,14,15*,12,8,6
COCOc1cccc(CN2CCC2(C)C(=O)Nc2ccc(C)c(O)c2)c1 (stereo not drawn),.,.,.,.,.,3
CS(=O)(=O)c1sc2nc(-c3cccs3)cc(-c3ccccc3)c2c1N,-28,99*,7,2,41,0
Cc1ccccc1CN1CCNC(=O)C1CC(=O)NCCN1CCCCC1=O (stereo not drawn),36,1,11*,-7,0,0
O=C1/C(=C/c2ccc([N+](=O)[O-])cc2)Oc2cc(O)ccc21,10,24,4,0,8,14
COc1cnn(-c2ccc(Br)cc2)c(=O)c1SCc1ccccc1,-65,-20,15*,-2,1,0
O=C(O)c1ccccc1C(=O)Nc1ccc(-n2ccc(C(F)(F)F)n2)cc1,-22,-5,-1,-9,-4,2
COc1ccc(/C=C/C(=O)c2ccccc2)cc1COc1ccc(F)cc1,9,29,-14,3,1,0
O=C(Nc1nnc(C2CC2)s1)c1cc(-c2ccccc2)nn1-c1ccccc1,26,21,-5,10,73*,-1
S=C(NCc1ccncc1)Nc1ccc(Br)cc1,29,6,-6,2,10,1
COc1cccc2c1oc1c(SCc3nc4ccccc4[nH]3)nc(C)nc12,6,.,-13,-1,.,0
CC(=O)N1CCOCC1c1cc(C(=O)Nc2ccccc2)no1 (stereo not drawn),.,.,.,.,.,-1
Cc1c(C(=O)N/N=C/c2cccs2)nnn1-c1nonc1N,-12,-5,10*,-4,-1,0
COc1ccc2cc(-c3ccccc3)ncc2c1,-127,-3,-2,5,3,4
COc1cccc(/C=C2\SC(=S)NC2=O)c1OS(=O)(=O)c1ccc(NC(C)=O)cc1,17,.,6,0,27,24
O=C(N/N=C\c1ccc(F)cc1)c1ccc(F)cc1,-25,-7,1,-1,-5,0
CCCCN(CC)S(=O)(=O)c1ccc(C(=O)Nc2nnc(-c3ccccc3Cl)o2)cc1,8,-9,.,14,99*,-26
Cc1ccc(-n2c(N)c(S(=O)(=O)c3ccccc3)c3nc4ccccc4nc32)cc1,13,.,-3,2,14,5
FC(F)(F)c1cccc(Sc2cc(C(F)(F)F)nc(-c3ccccn3)n2)c1,26,9,1,5,1,41
Nc1ccc2c(c1)COc1ccccc1O2,0,4,-2,-2,3,-3
O=C(Nc1ccc2c(c1)CCC2)c1cc(S(=O)(=O)Nc2ccc(F)cc2)c(Cl)cc1Cl,45,109*,31*,6,103*,25
